Experimental data as given in ChEMBL document CHEMBL3988442, “University of Dundee, Small-Polar-MMV Screening Library” (2021).
For some assays here: Measured potencies and affinities stand elsewhere.

Key:
Design in all cases: scale not given: direction of the effect not stated beside the values
[1] = target: Protein translocase subunit SecA (Escherichia coli (strain K12)) (UniProt P10408); assay: Assay to Identify E. coli SecA ATPase Inhibitors; format: functional; details: 30 µM
[2] = target: T1, Ubiquitin-activating enzyme e1, putative (Leishmania donovani (strain BPK282A1)) (UniProt E9BSI1); assay: Leishmania donovani Ubiquitin Activating Enzyme (LdE1); format: functional; details: 30 µM
T1 sequence (whole entry): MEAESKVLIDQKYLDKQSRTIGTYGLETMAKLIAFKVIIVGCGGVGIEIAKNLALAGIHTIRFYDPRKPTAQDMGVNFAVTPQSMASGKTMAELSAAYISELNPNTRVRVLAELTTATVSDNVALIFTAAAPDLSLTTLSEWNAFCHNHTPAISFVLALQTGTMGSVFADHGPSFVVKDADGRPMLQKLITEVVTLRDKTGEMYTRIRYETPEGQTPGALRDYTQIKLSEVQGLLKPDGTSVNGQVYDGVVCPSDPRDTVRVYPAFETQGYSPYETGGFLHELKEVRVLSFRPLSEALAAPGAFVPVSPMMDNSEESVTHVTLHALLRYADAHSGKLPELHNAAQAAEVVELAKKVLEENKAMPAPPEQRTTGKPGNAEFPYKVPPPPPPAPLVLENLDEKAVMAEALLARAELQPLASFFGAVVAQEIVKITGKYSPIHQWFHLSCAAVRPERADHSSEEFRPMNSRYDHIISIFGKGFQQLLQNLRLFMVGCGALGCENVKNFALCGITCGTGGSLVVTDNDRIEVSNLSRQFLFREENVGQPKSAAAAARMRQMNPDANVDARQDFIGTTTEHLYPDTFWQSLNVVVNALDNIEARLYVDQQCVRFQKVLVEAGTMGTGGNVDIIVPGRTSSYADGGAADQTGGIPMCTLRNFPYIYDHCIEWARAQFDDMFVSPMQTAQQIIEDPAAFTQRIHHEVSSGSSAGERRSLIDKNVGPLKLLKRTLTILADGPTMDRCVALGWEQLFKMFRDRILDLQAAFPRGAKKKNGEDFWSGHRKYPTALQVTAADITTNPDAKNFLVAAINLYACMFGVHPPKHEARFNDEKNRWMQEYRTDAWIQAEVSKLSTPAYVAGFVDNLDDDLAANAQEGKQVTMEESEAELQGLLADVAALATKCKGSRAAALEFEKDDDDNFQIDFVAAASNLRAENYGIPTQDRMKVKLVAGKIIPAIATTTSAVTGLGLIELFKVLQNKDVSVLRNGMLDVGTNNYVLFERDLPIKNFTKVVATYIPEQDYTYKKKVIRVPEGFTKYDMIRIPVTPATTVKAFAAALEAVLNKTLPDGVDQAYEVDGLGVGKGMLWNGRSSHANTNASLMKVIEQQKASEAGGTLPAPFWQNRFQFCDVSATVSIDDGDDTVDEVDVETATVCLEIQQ

[3] = target: AMP-activated protein kinase, AMPK (Homo sapiens) (UniProt P54646+O43741+P54619+Q9UGJ0+Q9Y478+Q13131+Q9UGI9); assay: AMP-dependent Kinase enzyme assay. An in vitro enzyme assay that detects ADP turnover that is directly proportional to AMPK activity. This uses naive AMPK that is activated during the assay with MK-8722; format: functional; details: 30 µM
[4] = target: Sialic acid-binding Ig-like lectin 9 (Homo sapiens) (UniProt Q9Y336); assay: Hs-Siglec9 ALPHAscreen SOP 20170721; details: 10 µM
Trypanosoma cruzi = assay: Trypanosoma cruzi phosphomannomutase and mannose-1-phosphate guanylyltransferase assay; format: functional; details: 10 µM
[5] = target: T2, Arginase-2, mitochondrial (Homo sapiens) (UniProt P78540); assay: in vitro enzyme assay to detect the production of urea directly proportional to the activity of Arginase II; format: functional; details: 33.3 µM; also: in the data most compounds retested in dose-response had high values
T2 sequence (whole entry): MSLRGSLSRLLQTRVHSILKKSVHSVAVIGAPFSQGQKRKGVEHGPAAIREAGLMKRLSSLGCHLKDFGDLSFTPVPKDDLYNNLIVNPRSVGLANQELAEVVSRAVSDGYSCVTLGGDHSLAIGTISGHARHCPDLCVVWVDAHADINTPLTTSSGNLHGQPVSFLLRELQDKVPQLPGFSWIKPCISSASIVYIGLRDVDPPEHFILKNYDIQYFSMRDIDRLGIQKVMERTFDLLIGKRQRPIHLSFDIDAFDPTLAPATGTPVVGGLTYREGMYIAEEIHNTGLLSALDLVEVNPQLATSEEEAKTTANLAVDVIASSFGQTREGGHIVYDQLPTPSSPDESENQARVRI

[6] = target: T3, Proteasome subunit beta (Trypanosoma cruzi) (UniProt O96673); assay: Trypanosoma cruzi proteasome chymotrypsin-like activity (TcProtChymo) assay.; also: in the data most compounds retested in dose-response had high values; format: functional; details: 9.37 µM
T3 sequence (whole entry): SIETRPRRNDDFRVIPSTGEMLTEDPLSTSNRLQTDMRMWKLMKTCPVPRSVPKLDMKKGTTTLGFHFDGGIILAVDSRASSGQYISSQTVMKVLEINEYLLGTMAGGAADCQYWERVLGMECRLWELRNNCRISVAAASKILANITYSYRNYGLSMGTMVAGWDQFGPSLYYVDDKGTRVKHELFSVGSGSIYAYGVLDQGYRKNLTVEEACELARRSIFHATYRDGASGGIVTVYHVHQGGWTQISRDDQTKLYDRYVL

Homo sapiens = organism: Homo sapiens; assay: To identify inhibition of the IFN signalling (Jak-Stat) pathway via expression of an eGFP reporter gene under the control of an IFN-stimulated response element (ISRE) containing MxA promoter.; format: functional; details: 30 µM
[7] = target: T4, Tyrosyl-tRNA synthetase, putative (Trypanosoma cruzi (strain CL Brener)) (UniProt Q4DSP6); assay: Trypanosoma cruzi tyrosyl tRNA synthetase (TcYRS) _High Tyrosine SOP; format: functional; details: 30 µM; also: in the data most compounds retested in dose-response had high values
T4 sequence (whole entry): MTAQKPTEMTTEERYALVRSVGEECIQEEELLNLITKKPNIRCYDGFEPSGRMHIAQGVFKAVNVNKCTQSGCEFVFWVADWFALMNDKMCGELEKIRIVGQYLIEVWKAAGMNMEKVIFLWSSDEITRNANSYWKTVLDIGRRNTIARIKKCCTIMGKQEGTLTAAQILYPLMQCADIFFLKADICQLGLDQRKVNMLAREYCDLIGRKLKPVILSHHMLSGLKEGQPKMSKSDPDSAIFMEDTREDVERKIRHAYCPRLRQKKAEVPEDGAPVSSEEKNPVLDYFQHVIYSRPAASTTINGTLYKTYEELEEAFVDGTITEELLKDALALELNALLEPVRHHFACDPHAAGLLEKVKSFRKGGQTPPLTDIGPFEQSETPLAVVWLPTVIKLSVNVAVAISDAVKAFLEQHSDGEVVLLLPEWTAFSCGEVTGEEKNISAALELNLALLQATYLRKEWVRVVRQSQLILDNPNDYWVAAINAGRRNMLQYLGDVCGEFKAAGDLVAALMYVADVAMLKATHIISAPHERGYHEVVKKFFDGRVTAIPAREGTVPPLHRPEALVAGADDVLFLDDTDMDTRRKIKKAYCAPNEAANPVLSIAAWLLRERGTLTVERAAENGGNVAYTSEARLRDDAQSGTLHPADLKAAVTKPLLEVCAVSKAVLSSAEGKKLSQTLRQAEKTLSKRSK

[8] = target: T4, Tyrosyl-tRNA synthetase, putative (Trypanosoma cruzi (strain CL Brener)); assay: Trypanosoma cruzi tyrosyl tRNA synthetase (TcYRS) SOP; format: functional; details: 30 µM
[9] = target: Chromo domain-containing protein 1 (Saccharomyces cerevisiae (strain ATCC 204508 / S288c) (Baker's yeast)) (UniProt P32657); assay: ScCHD-1 Enzyme Inhibition Assay; format: functional; details: 30 µM; also: in the data most compounds retested in dose-response had high values
Sequence of Chromo domain-containing protein 1 (Saccharomyces cerevisiae (strain ATCC 204508 / S288c) (Baker's yeast)) (P32657 whole entry, the tested form may be a part): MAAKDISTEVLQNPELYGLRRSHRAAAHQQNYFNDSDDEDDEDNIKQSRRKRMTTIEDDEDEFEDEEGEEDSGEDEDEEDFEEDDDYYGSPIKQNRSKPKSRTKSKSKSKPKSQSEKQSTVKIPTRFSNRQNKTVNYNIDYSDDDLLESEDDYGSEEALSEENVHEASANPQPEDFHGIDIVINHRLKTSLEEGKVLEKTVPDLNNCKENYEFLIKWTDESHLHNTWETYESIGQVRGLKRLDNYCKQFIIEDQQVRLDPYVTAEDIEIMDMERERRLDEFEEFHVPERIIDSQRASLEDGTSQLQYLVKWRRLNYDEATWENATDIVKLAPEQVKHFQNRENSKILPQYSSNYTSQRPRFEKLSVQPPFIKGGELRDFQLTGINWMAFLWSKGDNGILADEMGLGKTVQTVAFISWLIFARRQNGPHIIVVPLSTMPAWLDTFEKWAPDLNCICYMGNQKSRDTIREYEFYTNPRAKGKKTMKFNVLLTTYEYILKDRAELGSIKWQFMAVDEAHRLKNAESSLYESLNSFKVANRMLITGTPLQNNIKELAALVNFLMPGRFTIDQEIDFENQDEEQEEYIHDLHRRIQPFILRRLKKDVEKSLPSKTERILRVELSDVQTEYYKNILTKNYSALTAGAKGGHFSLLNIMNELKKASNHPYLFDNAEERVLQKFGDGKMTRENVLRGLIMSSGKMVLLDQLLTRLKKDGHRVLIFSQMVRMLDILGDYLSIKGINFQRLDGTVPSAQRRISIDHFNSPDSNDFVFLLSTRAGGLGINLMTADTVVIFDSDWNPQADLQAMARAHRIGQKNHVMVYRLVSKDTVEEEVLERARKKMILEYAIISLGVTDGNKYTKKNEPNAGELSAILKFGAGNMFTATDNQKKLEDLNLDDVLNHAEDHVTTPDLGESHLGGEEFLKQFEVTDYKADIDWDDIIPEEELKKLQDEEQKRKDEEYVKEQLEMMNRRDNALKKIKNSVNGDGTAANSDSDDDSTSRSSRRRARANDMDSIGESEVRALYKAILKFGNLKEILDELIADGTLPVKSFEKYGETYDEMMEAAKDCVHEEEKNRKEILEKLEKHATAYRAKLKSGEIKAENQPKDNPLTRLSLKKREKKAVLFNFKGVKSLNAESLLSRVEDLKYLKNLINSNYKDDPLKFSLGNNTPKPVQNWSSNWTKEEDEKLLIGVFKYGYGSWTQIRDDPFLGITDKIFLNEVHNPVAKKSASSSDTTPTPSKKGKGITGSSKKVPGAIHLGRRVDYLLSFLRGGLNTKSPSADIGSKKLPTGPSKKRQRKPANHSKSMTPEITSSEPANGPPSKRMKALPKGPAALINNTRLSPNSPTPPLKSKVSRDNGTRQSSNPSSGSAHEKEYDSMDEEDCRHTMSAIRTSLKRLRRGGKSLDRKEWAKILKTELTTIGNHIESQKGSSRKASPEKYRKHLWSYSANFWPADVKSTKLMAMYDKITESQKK

Sequence of Sialic acid-binding Ig-like lectin 9 (Homo sapiens) (Q9Y336 whole entry): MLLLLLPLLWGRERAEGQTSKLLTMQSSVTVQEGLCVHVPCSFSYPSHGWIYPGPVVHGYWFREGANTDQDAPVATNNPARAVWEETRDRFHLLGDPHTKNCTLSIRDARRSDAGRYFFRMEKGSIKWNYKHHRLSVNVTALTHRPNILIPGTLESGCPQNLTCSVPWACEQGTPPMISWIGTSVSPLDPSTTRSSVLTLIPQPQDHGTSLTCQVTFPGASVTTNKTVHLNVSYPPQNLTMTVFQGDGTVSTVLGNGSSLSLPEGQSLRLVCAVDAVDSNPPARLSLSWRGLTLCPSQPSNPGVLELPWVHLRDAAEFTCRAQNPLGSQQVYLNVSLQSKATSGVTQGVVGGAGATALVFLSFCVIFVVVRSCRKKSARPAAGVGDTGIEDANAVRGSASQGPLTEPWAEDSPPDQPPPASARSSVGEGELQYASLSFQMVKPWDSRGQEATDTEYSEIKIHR
Sequence of Protein translocase subunit SecA (Escherichia coli (strain K12)) (P10408 whole entry): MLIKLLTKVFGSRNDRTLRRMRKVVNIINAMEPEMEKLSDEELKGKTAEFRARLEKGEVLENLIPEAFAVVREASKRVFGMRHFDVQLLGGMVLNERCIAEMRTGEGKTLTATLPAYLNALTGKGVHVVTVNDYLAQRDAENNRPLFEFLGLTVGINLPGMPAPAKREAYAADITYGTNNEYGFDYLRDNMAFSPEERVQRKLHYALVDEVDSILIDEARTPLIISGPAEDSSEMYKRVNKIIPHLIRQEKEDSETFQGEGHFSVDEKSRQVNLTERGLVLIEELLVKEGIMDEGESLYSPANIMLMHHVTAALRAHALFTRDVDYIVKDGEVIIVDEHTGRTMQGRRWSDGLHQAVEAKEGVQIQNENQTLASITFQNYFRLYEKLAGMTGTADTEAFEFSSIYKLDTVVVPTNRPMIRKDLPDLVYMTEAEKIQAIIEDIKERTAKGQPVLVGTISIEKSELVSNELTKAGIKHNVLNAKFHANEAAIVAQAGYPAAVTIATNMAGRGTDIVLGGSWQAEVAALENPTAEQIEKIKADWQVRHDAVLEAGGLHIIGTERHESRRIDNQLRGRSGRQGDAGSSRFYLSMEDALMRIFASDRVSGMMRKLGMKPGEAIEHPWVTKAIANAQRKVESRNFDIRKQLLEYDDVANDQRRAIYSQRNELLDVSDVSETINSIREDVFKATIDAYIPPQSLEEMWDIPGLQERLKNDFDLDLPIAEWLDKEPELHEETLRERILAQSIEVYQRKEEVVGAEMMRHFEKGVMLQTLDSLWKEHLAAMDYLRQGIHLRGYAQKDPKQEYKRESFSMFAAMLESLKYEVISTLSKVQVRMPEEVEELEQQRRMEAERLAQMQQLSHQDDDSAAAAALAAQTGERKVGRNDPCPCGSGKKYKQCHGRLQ

| Compound | Percent Effect [1] | Percent Effect [2] | Percent Effect [3] | Percent Effect [4] | Percent Effect (Trypanosoma cruzi) | Percent Effect [5] | Percent Effect [6] | Percent Effect (Homo sapiens) | Percent Effect [7] | Percent Effect [8] | Percent Effect [9] |
| --- | --- | --- | --- | --- | --- | --- | --- | --- | --- | --- | --- |
| CCOCC(O)CN1CCN(C(=O)c2cccnc2OC)CC1 (stereo not given) | -3.44% | 0% | 4.2% | 3.65% | -0.936% | 2.85% | -3.72% | 5.16% | 3.88% | 0% | 1.44% |
| COc1ccc(CN2C[C@H]3CN(c4ccsc4)C(=O)[C@H]3C2)cc1 | -1.53% | 0% | 6.82% | -0.914% | -3.23% | 0.955% | 19% | 14.6% | 2.16% | 10.3% | -1.59% |
| O=C(NCCN1CCOCC1)NCC(O)c1cccc(F)c1 (stereo not given) | -4.85% | 16.2% | -10.5% | 13.6% | 5.75% | -6.01% | 4.68% | 10.8% | 5.42% | 11.1% | -10.8% |
| Cc1nc(CN2CCOCC3(CCN(c4cccnc4)CC3)C2)cs1 | -4.45% | 5.41% | 0.402% | -0.618% | -2.34% | 2.08% | 14.4% | 4.77% | 3.96% | 11% | 3.31% |
| COc1ccc(COCC(O)CNC(=O)c2cc(C)cc(C)c2)cc1 (stereo not given) | -3.84% | 13.9% | 0.387% | -0.514% | 0.718% | -4.09% | 9.95% | 9.63% | 4.17% | 17.7% | -15.9% |
| CN(CCC(F)(F)F)C(=O)[C@H]1CSCN1C(=O)OC(C)(C)C | -4.76% | 0% | 3.13% | 1.23% | 8.03% | 0% | 1.77% | -11.9% | 1.07% | 2.5% | -1.07% |
| Cc1cnn(CC(C)NCc2csc(-c3cnn(C)c3)n2)c1 (stereo not given) | -0.0815% | 19% | -6.28% | -4.12% | -4.41% | 0.645% | 20.6% | 14% | 7.29% | -10.1% | -26.4% |
| CN(C)C(=O)N1CCc2c(CNc3ncccn3)cncc2C1 | -2.85% | 0% | -1% | 7.13% | 1.35% | -23.8% | 1.88% | -4.02% | 6.25% | 7.5% | -2.6% |
| CCn1cnnc1C1CCN(C(=O)COCCc2ccccc2)CC1 | -1.96% | 7.79% | 0.519% | -7.71% | 5% | -5.26% | 6.71% | -1.88% | -2.86% | 2.35% | -12.8% |
| COC(=O)c1sccc1S(=O)(=O)N1CCC(Oc2cccnn2)CC1 | -0.0971% | -5.48% | 16.5% | -5.94% | -3.33% | 1.36% | 9.58% | 9.58% | -6.45% | 0% | -3.65% |
